Measurements as given in the supplement of paper PMC11417369.
In all, about 25,000 sequences were measured (“ln(normalized median fluorescence intensity)”: median about 7.1, highest 2% from about 10 on). Many of the other results were omitted from the sample, so the highest values are more common in it than they were.

System: PfSIP2 AP2 domain 1 (GST-tagged)
Test: gcPBM binding intensity (ln(normalized median fluorescence intensity)); higher = stronger DNA binding
Outline: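 Using an Agilent 4 × 180k array, primer-extended double-stranded 36-bp intergenic genomic probes and negative controls were exposed for 1 h to GST-fused P. falciparum DNA-binding domains expressed in E. coli. Binding was carried out in 1× PBS with 1% milk, 0.2 mg/ml BSA, 0.5% salmon testes DNA and 0.03% Triton X-100, and protein was detected with Alexa488 anti-GST antibody and a 488 nm scan. Binding intensity is the highest Masliner-normalised natural-log median intensity across replicate spots of either probe orientation.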

| Sequence | gcPBM binding intensity (ln) |
| --- | --- |
| TTATTTATTCTATGTGCATGTTATTTTTTTTTTTCG [TGCATGCA_site262] | 7.6 |
| CTTTCATATGTTTTAACACACACGCATATATTATAG [CACACA_site7033] | 7.08 |
| TATATATATATGTATGCATGTTGTTTTTTATTTAAT [TGCATGCA_site343] | 9.27 |
| TATATAAACCCACCTACACACACAACGTAAATGCAT [CACACA_site8702] | 7.1 |
| ATATATTTTTTTTCTTCACACACATGAATTATATAT [CACACA_site9053] | 7.45 |
| GTATAGTACAAATAAGTGCATATAAAAGAAATACAG | 8.56 |
| ACATTATGTCATAAATGTACACATACATATACATAC [XGTACX_site8998] | 7.11 |
| TGTACGTTTTATAACACACACACAAAAAAAAAAAAA [CACACA_site3875] | 7.09 |
| TTTTATGTTTATGTGGTGCATGTTTTGAAGAAAATA [GTGCAC_site9616] | 10.3 |
| TTTTAAAAACGGCATGCATGTAATACATGGAAGGAA [TGCATGCA_site480] | 7.46 |
| TATATATTAATATTTACACACATGCGCACCCATAAA [CACACA_site2410] | 12.1 |
| ATATGAAACATGAAGGTGCATAATGTGTATATTTAT | 10.8 |
| ATGTATGCAAAAATGGTGCATATTAAATGTATAACA [GTGCAC_site9722] | 11.1 |
| AAACCCTATTCAATGCAATAATTTTATAATTTTTTT [TGCATGCA_negctrl_site434] | 6.91 |
| CTCATAGTTGGGTGCACACAAAAAATTAAAAAAATA [CACACA_site3032] | 12.3 |
| TGAATATTCATATGCACACAAATTAATATACATAAT [CACACA_site442] | 7.03 |
| TATATATCAATATTTACACACATGCGCCCACATAAA [CACACA_site7185] | 7.57 |
| TTGTTGTATTATTTATGTACATATGTATATGTATAT [XGTACX_site1315] | 7.17 |
| TTAATGTTTGAAAGAGTGCACATAACAAAAAAAAAA [GTGCAC_site9623] | 11.1 |

| Sequence | gcPBM binding intensity (ln) |
| --- | --- |
| AATACAATAAAATAGTGTACATATATATTATGTATA [XGTACX_site8258] | 6.93 |
| AAAAAAAAAAAAAATACACACATATTTTATAGGGGA [CACACA_site3261] | 7.19 |
| TATTTATTATTATGTACACACTATATTAAAACATAA [CACACA_site4549] | 7.08 |
| ACGACATATGGATGATGTACTATCTTTATTATACAT [XGTACX_site6857] | 6.89 |
| TACAAACACCCATATACACACAAAAAAAAAATAAAA [CACACA_site5421] | 7.05 |
| CAATTAAACAATTAAACATGCAAAATGATATAATAA [TGCATGCA_site240] | 6.79 |
| AACCAAACAAATAAACGTACAAACATTACATATATT [XGTACX_site2265] | 7.05 |
| AACTGTAAAAAATATAAACACACATAGAAATATATA [CACACA_site8002] | 7.01 |
| ACATTTAAAATTTATGCATGTGGTGTTTTGTATATA [TGCATGCA_site534] | 7.26 |
| ATATATATTTTAATAACACACATATATTATATTATA [CACACA_site4387] | 7.06 |
| AAAGGTTTATATGATACACACATAAGTGATCAGGTT [CACACA_site190] | 6.75 |
| AAAAAAAAAGATCACACACACATAAATATAAACAAA [CACACA_site5285] | 6.92 |
| TTTGATTTTAATGTGTGTACACATTTATTTATATAA [XGTACX_site4806] | 7.74 |
| TACAAACAATTAAACAAACACACATATACATGTATA [CACACA_site2061] | 6.92 |
| AAAAAAAGAAATTAGGTGCATAGCATTAACCGATAA [GTGCAC_site9582] | 10.1 |
| GAATTTATGAACTGTGCATGTAAAAAAAACAACAAA [TGCATGCA_site449] | 8.15 |
| GAAAATATTAAATGAAGTACAATATTTATGTTACTT [XGTACX_site8737] | 6.71 |
| GATGAAAATAGAAATACACACTAAAAAATAAAATTA [CACACA_site4764] | 6.75 |
| CATCTCATATTTTGAAGTACTAAGAAAAGATATAAA [XGTACX_site6867] | 7.07 |

| Sequence | gcPBM binding intensity (ln) |
| --- | --- |
| GAAATAATTTCATATACACACATATACATACATACA [CACACA_site1358] | 7.5 |
| TTTTGTTTTTTCAATGTGCACTTAGGATGTTTTTAT [GTGCAC_site9565] | 10.6 |
| TACCAATGCATAACGGTGCAAAAAAATAAGGAATAA | 10.7 |
| TACACATTATGTATCATACACACAAATAAATATATA [CACACA_site608] | 7.1 |
| GTAAATATTAATAAAAGTACATATGTAGCATATGGA [XGTACX_site5219] | 7.09 |
| AAATATAAGAAAAAGGTGCTTTTTTTTTTTTTTTTT [GTGCAC_site9700] | 8.42 |
| ATAATATATACTATATGTACATATCTTTTCCTCTTT [XGTACX_site5553] | 7.1 |
| TTTCTAATTTATATCACACACATATAAATATAGTAA [CACACA_site6210] | 7.19 |
| ATGATATATTTAATAGTGCACTAATTAAAATTATTA [GTGCAC_site9418] | 11 |
| ATTATATACATATATGCACACAAAAAAATATATATT [CACACA_site8508] | 7.28 |
| TGTGTTCATATATGCACACGCATATATATTATTGTT [CACACA_site3822] | 7.02 |
| TTCAATAGTAAGTATACACACATATAAATAAATAAA [CACACA_site7295] | 6.91 |
| ATATAGTATTAATTTGCATGTCATGTATTAGGTCGA [TGCATGCA_site540] | 6.73 |
| TTATTTTTATTATAAATTATAAAATATAAATAAATA [GTGCAC_negctrl_site616] | 6.79 |
| CAAACAATTAAACAAACACACATATACAAGTATATA [CACACA_site8639] | 7 |
| ATAAATAAAACAACAGTGCAATAAAATTAGTTGAGG | 7.5 |
| TTATCAATAAAATGCACACACTGTAATATTATTAAA [CACACA_site6055] | 7.18 |
| ATCTCTACAAAGTGCACACACGTAAAAACATATATA [CACACA_site6046] | 10.8 |
| ATGAAATTTATATCATGTACATACAAGAGAAAAAAA [XGTACX_site3326] | 7 |
